# Measurements as given in PubChem BioAssay.
# Potency and affinity values are given separately. Activity calls are given as the source filed them. A call without a number means that no potency is given here. No rule for the calls is given here.
# Experiment: OVCAR8 cell viability loss – plate reader, dry powder samples, PAX8 project, dose response (AID 743197)
# Settings: series mostly up to 35 µM
row,Structure (SMILES),outcome
1,O=C(C[C@H]1CC[C@H]2[C@@H](COC[C@@H](O)CN2S(=O)(=O)c2ccccc2Cl)O1)N1CCC(Cc2ccccc2)CC1,inactive
2,Cc1noc(C)c1NC(=O)Nc1cccc2c1O[C@H](CN(C)Cc1ccc(C(F)(F)F)cc1)[C@H](C)CN([C@@H](C)CO)C2=O,inactive
3,C[C@@H]1CN([C@@H](C)CO)C(=O)Cc2cc(NC(=O)Nc3ccc(C(F)(F)F)cc3)ccc2O[C@H]1CN(C)Cc1ccc(Cl)c(Cl)c1,inactive
4,C[C@H]1CN([C@@H](C)CO)C(=O)Cc2cc(NC(=O)Nc3ccc(C(F)(F)F)cc3)ccc2O[C@H]1CN(C)C(=O)Nc1ccc(C(F)(F)F)cc1,inactive
5,C[C@@H]1CCCCO[C@@H](CN(C)C(=O)C2CCCCC2)[C@H](C)CN([C@H](C)CO)C(=O)c2cc(NC(=O)Nc3ccc(F)cc3)ccc2O1,inactive
